# Laboratory results taken from PubChem BioAssay AID652065 (The Scripps Research Institute Molecular Screening Center, 2013).
# The whole screen tested about 4,300 compounds, of which about 3,000 (70%) were called active. The set was probably picked from earlier hits. These entries were drawn from the full list. A number with no mark means an inactive call.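 The calls were made as follows: active = inhibition above a per-plate cutoff, the mean inhibition of sample wells plus 3 SD (cut at about 35% in these data); inactive = the rest.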
# Assay: small molecules binding CAG repeat RNA – biochemical, fluorescence, confirmation (AID 652065);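 also: loss of TO-PRO-1 fluorescence as compound displaces dye from 1x1 AA loop RNA; 0% = DMSO only wells and 100% = 100 µM mitoxantrone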
# Conditions: r(CAG) RNA repeat, TO-PRO-1 dye displacement fluorescence; at 3 µM; active compounds read high
row,SMILES,inhibition
1,O=C(O)CCn1cc(/C=C/C(=O)c2ccc(Cl)cc2)c(-c2cccc(Br)c2)n1,86.2% (active)
2,COc1ccc(S(=O)(=O)/N=C2\C=C(NS(=O)(=O)c3ccccc3)C(=O)c3ccccc32)cc1,85% (active)
3,COc1ccc(C(=O)Nc2cccc(/C=C(/CCC(=O)O)c3nc4ccccc4s3)c2)cc1,72.8% (active)
4,Cc1oc2c(F)c(F)c(F)c(F)c2c1S(=O)(=O)Nc1cccc(C(F)(F)F)c1,44.5% (active)
5,Cc1ccccc1OCC(=O)Nc1nnc(S(=O)(=O)N2CCCC2)s1,33.1%
6,Cc1ccccc1-c1ccc2c(c1)O[C@@H](CN(C)Cc1ccc(C(=O)O)cc1)[C@@H](C)CN([C@H](C)CO)S2(=O)=O,58.3% (active)
7,Cc1cc(C)cc(Oc2c(C(F)(F)F)oc3cc(OCC(=O)O)ccc3c2=O)c1,27.1%
8,Cc1sc2nc(SCC(=O)c3ccc(O)c(O)c3)n(Cc3ccco3)c(=O)c2c1C,64.2% (active)
9,O=C(COc1ccccc1Cl)Nc1ccc(C(=O)c2ccc(C(=O)O)cc2)cc1,27.3%
10,O=C(N/N=C/c1c(Cl)[nH]c2ccccc12)c1sc2ccccc2c1Cl,22.9%
11,COc1ccccc1/C=C/C=N/n1c(-c2ccc(Cl)cc2Cl)n[nH]c1=S,42.1% (active)
12,Cc1ccc(Nc2nc(CSc3nnnn3-c3ccccc3)cc(=O)[nH]2)cc1,50.7% (active)
13,Cc1noc(NS(=O)(=O)c2ccc(NC(=O)c3oc4ccc(F)cc4c3C)cc2)c1C,71.9% (active)
14,CCOC(=O)c1cc2cc(-c3c(C(=O)OCC)oc4cc(O)cc(O)c4c3=O)ccc2o1,40.4% (active)
15,Cc1ccc(NC(=O)CSc2sc3c(O)cc(=O)[nH]c3c2C#N)cc1C,27.9%
16,O=C(Nc1ccccc1)Nc1nnc(COc2ccccc2F)s1,42.2% (active)
17,COc1ccc(C(=O)/C=C/c2ccc(-c3ccccc3)cc2)cc1CSCC(=O)O,85.1% (active)
18,CCn1c(SCC(=O)Nc2ccc(S(=O)(=O)Nc3onc(C)c3C)cc2)nnc1-c1ccccc1,22%
19,Cc1ccc(-n2c(SCC(=O)Nc3ccc(S(=O)(=O)Nc4nccs4)cc3)nnc2-c2ccccn2)cc1,60.6% (active)
20,Cc1ccc(Cn2c(SCC(=O)N/N=C/c3ccccc3OCC(=O)O)nc3ccccc32)cc1,65.5% (active)
21,Cc1sc(NC(=O)c2ccc3ncsc3c2)c(C(N)=O)c1C,18.1%
22,CC1CCCCN1S(=O)(=O)c1ccc(C(=O)Nc2nnc(-c3cccs3)o2)cc1 (configuration not stated),40.6% (active)
23,CC(=O)Nc1ccc(C(=O)Nc2nc(-c3cc(C)n(Cc4ccccc4)c3C)cs2)cc1,20.6%
24,COc1cccc2sc(NNC(=O)c3nc4ccccc4s3)nc12,85% (active)
25,Cc1nnc(SC(C(=O)Nc2cc(Cl)cc(Cl)c2)c2ccccc2)[nH]c1=O (configuration not stated),64.1% (active)
26,Cc1ccc2cc(/C=N/Nc3ccc(C(=O)O)cc3)c(Cl)nc2c1,46.6% (active)

row,SMILES,inhibition
1,CCc1nnc(NS(=O)(=O)c2ccc(NC(=S)NC(=O)c3cccs3)cc2)s1,46.7% (active)
2,Cc1cc(F)ccc1S(=O)(=O)Nc1ncnc2scc(-c3ccc(F)cc3)c12,70.8% (active)
3,O=C1Oc2ccccc2C(=O)/C1=C/c1ccccc1O,39% (active)
4,Cc1cc(C)c2nc(-c3cccnc3)cc(C(=O)Nc3ccc(S(=O)(=O)Nc4onc(C)c4C)cc3)c2c1,83.2% (active)
5,O=C(O)CC/C(=C\c1cc2c(cc1Br)OCO2)c1nc2ccccc2s1,50.5% (active)
6,CCOc1cc(C(=O)Nc2ccc(S(=O)(=O)Nc3cnc4ccccc4n3)cc2)cc(OCC)c1OCC,66.4% (active)
7,CCC(C)Cn1c(O)cc2nn(-c3nc4ccccc4s3)c(=O)c-2c1C (configuration not stated),63.4% (active)
8,Cc1ccc2nc(N3C(=O)C(O)=C(C(=O)c4ccco4)C3c3cccc(O)c3)sc2c1 (configuration not stated),73.8% (active)
9,O=C(NNc1c2ccccc2nc2ccccc12)c1cc2ccccc2cc1O,45.6% (active)
10,Cc1cc(NS(=O)(=O)c2ccc(NC(=O)CSc3nnc(-c4ccc(C(C)(C)C)cc4)n3Cc3ccco3)cc2)nc(C)n1,23.6%
11,COc1ccc(COC(=O)NC(C(=O)O)c2ccccc2)cc1 (configuration not stated),2.31%
12,CSc1nnc(NC(=O)c2nc(S(=O)(=O)Cc3ccc(C)cc3)ncc2Cl)s1,37.4% (active)
13,Cc1ccc(Nc2nc(-c3ccc(O)cc3O)cs2)nc1,23.4%
14,COc1cc(/C=C2/C(=O)NN(c3cccc(Cl)c3)C2=O)cc(Br)c1O,24.5%
15,O=c1cc(CN2CCN(S(=O)(=O)/C=C/c3ccccc3)CC2)c2ccc(O)cc2o1,22.5%
16,NC(=O)c1c(Nc2nc3c(F)cccc3s2)sc2c1CCCC2,39.3% (active)
17,Cc1ccc(NC(=O)CC2S/C(=N/N=C3\CCCc4ccccc43)NC2=O)cc1 (configuration not stated),54.7% (active)
18,CCCCCCC(=O)Nc1nc(C)c(-c2csc(Nc3cc(Cl)ccc3OC)n2)s1,21.8%
19,COc1cccc(-c2coc3cc4oc(=O)c(CC(=O)O)c(C)c4cc23)c1,42.7% (active)
20,Cc1ccc(NC(=O)CSc2nc(CSc3ccc(C)cc3)cc(=O)[nH]2)cc1,53.5% (active)
21,Cc1ccc(-n2c(SCC(=O)Nc3ccc(S(=O)(=O)Nc4nccs4)cc3)nnc2-c2ccncc2)cc1,67.3% (active)
22,COc1cccc(/C=N/Nc2ccc(S(=O)(=O)Nc3ccccc3C(=O)O)cc2[N+](=O)[O-])c1O,93.9% (active)
23,COC(=O)c1sc(-c2ccc(C(C)(C)C)cc2)cc1NC(=O)/C=C/C(=O)O,80% (active)
24,COc1cc(C(=O)Nn2c(O)c(C3=c4ccccc4=NC3=O)sc2=S)ccc1O,14.6%
25,O=C(CCc1ccccc1Cl)Nc1ccc(S(=O)(=O)Nc2nccs2)cc1,39.1% (active)
26,O=C(O)c1ccc(NC(=O)c2cn(-c3ccccc3)nc2-c2ccc(Cl)cc2)cc1,62.6% (active)
